Here are results for five compounds from PubChem BioAssay.

The source made the active and inactive calls.

Assay [1] in a line: small molecules captured by biotinylated probe aFSTL3 – biochemical, small-molecule microarray, fluorescence 635/667, stem cell growth factor project, primary screen (AID 1064).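 Further: measures binding of the biotinylated anti-FSTL3 antibody to printed compounds.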 The settings on record: higher = more signal.
Assay [2] can be described thus: binders from COS7 lysate, DM2A8 probe, primary screen, torsin A project, cell lysate, small-molecule microarray, fluorescence 635/667 (AID 1065). Conditions: higher = more signal, COS7 lysate expressing mutant human TOR1A.
The nature of assay [3]: small molecules captured by biotinylated probe aFGF2 – biochemical, small-molecule microarray, fluorescence 635/667, stem cell growth factor project, primary screen (AID 1067).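 Further: measures binding of biotinylated aFGF2 protein to printed compounds on slides; z-score merges feature fluorescence and signal-to-noise across triplicate slides.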 The settings on record: higher = more signal.
Assay [4] in a line: small molecules captured by biotinylated probe aFGF10 – biochemical, small-molecule microarray, fluorescence 635/667, stem cell growth factor project, primary screen (AID 1071).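 Further: score merges 667 nm spot intensity and signal to noise from triplicate slides.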 The settings on record: higher = more signal.
For assay [5], the target named is Neurogenic locus notch homolog protein 2 (Homo sapiens) (UniProt Q04721). The assay can be described thus: small molecules binding Notch2 protein – biochemical, small-molecule microarray, 635 nm fluorescence, stem cell growth factors, primary screen (AID 1073). The settings on record: higher = more signal.
Assay [6] concerns the target Pro-neuregulin-1, membrane-bound isoform (Homo sapiens) (UniProt Q02297). The assay can be described thus: small molecules binding neuregulin-1 protein – biochemical, small-molecule microarray, fluorescence 635/667, psychiatric disease protein project, primary screen (AID 1075).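 Further: score combines 667 nm spot fluorescence with signal to noise.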 Conditions: NRG1 binding, 635 nm fluorescence, higher = more signal.
In assay [7] the test system is Neuregulin-1 EGF-like domain. The assay can be described thus: small molecules binding NRG1 EGF domain – biochemical, small-molecule microarray, 635 nm fluorescence, primary screen (AID 1081).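 Further: binding of the protein to compounds printed on small-molecule microarray slides.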 The settings on record: higher = more signal.
Assay [8] can be described thus: FRG1 expression reporter modulators in myotubes – cell-based, C2C12 myotubes, firefly/Renilla luciferase, luminescence, FRG1 inhibition for FSHD, primary screen (AID 1084). The settings on record: FRG1 promoter luciferase, higher = more signal, called active from +8 up or from −8 down.
The nature of assay [9]: small molecules captured by biotinylated probe aFST – biochemical, small-molecule microarray, fluorescence 635/667, stem cell growth factor project, primary screen (AID 1086).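 Further: score merges 667 nm fluorescence with signal-to-noise of each printed compound spot.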 Conditions: higher = more signal.
The nature of assay [10]: binders of probe aHhip on microarray, primary screen, stem cell growth factor project, biochemical, small-molecule microarray, fluorescence 635/667 (AID 1087).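 Further: score merges spot fluorescence at 667nm with spot signal to noise ratio.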 The settings on record: higher = more signal.
The subject of assay [11] is PRMT1 (protein arginine N-methyltransferase 1). The assay can be described thus: small molecules binding arginine methyltransferase PRMT1 – biochemical, small-molecule microarray, 635 nm fluorescence, primary screen (AID 1088).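 Further: binding of Prmt1 protein to compounds spotted on small-molecule microarray slides.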 Conditions: higher = more signal.
Assay [12] can be described thus: growth effects on S. cerevisiae YJM789 – YJM789 clinical isolate, OD600, 24 h, basal, primary screen (AID 1089).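 Further: growth of clinical yeast isolate S. cerevisiae YJM 789 seeded 1000 cells per well; test concentration not given here.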 Conditions: higher = more signal, called active from +8 up or from −8 down.
The nature of assay [13]: S. pombe growth modifiers, basal conditions – strain 972, OD600, 24 h, no modulator, primary screen (AID 1090).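 Further: basal condition with compound alone and no growth modifier present; test concentration not given here.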 Conditions: S. pombe 972 growth, higher = more signal, called active from +8 up or from −8 down.
The nature of assay [14]: budding yeast growth modifiers under rapamycin – strain BY4716, OD600, 96 h, primary screen (AID 1091). Further: test concentration not given here. Conditions: S. cerevisiae BY4716 + rapamycin, higher = more signal, called active from +8 up or from −8 down.
Assay [15] concerns the target Torsin-1A-interacting protein 2 (Homo sapiens) (UniProt Q8NFQ8). The assay can be described thus: small molecules binding lysate-expressed LULL1 – cell lysate, human LULL1 lysate, 635/667 nm fluorescence, primary screen (AID 1092).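 Further: probe is lysate of COS7 cells overexpressing human LULL1; score merges per-feature 667 nm fluorescence with signal-to-noise.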 Conditions: small-molecule microarray, hLULL1 lysate binding, 635 nm fluorescence; higher = more signal.
A short description of assay [16]: optical density change of DRC41 E. coli – strain DRC41, OD650, 24 h, E. coli filamentation project, primary screen (AID 1093).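 Further: MC1000 strain lacking acrAB efflux and sulA so SOS filamentation is blocked; test concentration not given here.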 Conditions: E. coli DRC41 growth, higher = more signal, called active from +8 up or from −8 down.
Assay [17] is described as follows: probe aLefty2 binding to arrayed compounds – biochemical, biotinylated probe, 635/667 nm fluorescence, primary screen (AID 1094).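 Further: score merges spot fluorescence near 667 nm with spot signal-to-noise ratio.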 Conditions: small-molecule microarray, higher = more signal.
The test system of assay [18] is Noggin (protein binding on small-molecule microarray). The assay can be described thus: small molecules binding Noggin protein – biochemical, 635/667 nm fluorescence, primary screen (AID 1095).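 Further: score merges 667 nm feature fluorescence with signal to noise over triplicate slides.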 Conditions: 635 nm fluorescence, higher = more signal.
Assay [19] addresses Neurogenic locus notch homolog protein 3 (Homo sapiens) (UniProt Q9UM47). The assay can be described thus: small molecules binding NOTCH3 protein – biochemical, 635/667 nm fluorescence, primary screen (AID 1096). Conditions: small-molecule microarray, 635 nm fluorescence, higher = more signal.
Assay [20] in a line: probe aEGFR binding to arrayed compounds – biochemical, biotinylated probe, 635/667 nm fluorescence, primary screen (AID 1097).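 Further: probe is a biotinylated anti-EGFR antibody binding compounds printed on slides; score combines fluorescence near 667 nm and signal to noise of each spot.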 The settings on record: small-molecule microarray, higher = more signal.

Chain of Torsin-1A-interacting protein 2 (Homo sapiens) (Q8NFQ8 whole entry, looked up): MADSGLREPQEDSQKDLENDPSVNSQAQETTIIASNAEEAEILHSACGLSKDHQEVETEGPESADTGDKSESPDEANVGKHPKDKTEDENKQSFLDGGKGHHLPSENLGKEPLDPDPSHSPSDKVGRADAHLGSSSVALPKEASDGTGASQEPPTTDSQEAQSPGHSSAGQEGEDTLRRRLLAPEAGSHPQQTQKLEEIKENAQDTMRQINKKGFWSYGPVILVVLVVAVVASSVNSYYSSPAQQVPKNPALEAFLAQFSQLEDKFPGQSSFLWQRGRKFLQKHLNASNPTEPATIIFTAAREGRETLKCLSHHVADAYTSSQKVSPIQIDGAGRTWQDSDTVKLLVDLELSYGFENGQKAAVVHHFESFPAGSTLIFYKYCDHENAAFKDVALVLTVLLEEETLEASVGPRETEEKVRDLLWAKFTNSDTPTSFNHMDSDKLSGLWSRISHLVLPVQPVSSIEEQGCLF
Chain of Neurogenic locus notch homolog protein 2 (Homo sapiens) (Q04721 whole entry, looked up, canonical isoform): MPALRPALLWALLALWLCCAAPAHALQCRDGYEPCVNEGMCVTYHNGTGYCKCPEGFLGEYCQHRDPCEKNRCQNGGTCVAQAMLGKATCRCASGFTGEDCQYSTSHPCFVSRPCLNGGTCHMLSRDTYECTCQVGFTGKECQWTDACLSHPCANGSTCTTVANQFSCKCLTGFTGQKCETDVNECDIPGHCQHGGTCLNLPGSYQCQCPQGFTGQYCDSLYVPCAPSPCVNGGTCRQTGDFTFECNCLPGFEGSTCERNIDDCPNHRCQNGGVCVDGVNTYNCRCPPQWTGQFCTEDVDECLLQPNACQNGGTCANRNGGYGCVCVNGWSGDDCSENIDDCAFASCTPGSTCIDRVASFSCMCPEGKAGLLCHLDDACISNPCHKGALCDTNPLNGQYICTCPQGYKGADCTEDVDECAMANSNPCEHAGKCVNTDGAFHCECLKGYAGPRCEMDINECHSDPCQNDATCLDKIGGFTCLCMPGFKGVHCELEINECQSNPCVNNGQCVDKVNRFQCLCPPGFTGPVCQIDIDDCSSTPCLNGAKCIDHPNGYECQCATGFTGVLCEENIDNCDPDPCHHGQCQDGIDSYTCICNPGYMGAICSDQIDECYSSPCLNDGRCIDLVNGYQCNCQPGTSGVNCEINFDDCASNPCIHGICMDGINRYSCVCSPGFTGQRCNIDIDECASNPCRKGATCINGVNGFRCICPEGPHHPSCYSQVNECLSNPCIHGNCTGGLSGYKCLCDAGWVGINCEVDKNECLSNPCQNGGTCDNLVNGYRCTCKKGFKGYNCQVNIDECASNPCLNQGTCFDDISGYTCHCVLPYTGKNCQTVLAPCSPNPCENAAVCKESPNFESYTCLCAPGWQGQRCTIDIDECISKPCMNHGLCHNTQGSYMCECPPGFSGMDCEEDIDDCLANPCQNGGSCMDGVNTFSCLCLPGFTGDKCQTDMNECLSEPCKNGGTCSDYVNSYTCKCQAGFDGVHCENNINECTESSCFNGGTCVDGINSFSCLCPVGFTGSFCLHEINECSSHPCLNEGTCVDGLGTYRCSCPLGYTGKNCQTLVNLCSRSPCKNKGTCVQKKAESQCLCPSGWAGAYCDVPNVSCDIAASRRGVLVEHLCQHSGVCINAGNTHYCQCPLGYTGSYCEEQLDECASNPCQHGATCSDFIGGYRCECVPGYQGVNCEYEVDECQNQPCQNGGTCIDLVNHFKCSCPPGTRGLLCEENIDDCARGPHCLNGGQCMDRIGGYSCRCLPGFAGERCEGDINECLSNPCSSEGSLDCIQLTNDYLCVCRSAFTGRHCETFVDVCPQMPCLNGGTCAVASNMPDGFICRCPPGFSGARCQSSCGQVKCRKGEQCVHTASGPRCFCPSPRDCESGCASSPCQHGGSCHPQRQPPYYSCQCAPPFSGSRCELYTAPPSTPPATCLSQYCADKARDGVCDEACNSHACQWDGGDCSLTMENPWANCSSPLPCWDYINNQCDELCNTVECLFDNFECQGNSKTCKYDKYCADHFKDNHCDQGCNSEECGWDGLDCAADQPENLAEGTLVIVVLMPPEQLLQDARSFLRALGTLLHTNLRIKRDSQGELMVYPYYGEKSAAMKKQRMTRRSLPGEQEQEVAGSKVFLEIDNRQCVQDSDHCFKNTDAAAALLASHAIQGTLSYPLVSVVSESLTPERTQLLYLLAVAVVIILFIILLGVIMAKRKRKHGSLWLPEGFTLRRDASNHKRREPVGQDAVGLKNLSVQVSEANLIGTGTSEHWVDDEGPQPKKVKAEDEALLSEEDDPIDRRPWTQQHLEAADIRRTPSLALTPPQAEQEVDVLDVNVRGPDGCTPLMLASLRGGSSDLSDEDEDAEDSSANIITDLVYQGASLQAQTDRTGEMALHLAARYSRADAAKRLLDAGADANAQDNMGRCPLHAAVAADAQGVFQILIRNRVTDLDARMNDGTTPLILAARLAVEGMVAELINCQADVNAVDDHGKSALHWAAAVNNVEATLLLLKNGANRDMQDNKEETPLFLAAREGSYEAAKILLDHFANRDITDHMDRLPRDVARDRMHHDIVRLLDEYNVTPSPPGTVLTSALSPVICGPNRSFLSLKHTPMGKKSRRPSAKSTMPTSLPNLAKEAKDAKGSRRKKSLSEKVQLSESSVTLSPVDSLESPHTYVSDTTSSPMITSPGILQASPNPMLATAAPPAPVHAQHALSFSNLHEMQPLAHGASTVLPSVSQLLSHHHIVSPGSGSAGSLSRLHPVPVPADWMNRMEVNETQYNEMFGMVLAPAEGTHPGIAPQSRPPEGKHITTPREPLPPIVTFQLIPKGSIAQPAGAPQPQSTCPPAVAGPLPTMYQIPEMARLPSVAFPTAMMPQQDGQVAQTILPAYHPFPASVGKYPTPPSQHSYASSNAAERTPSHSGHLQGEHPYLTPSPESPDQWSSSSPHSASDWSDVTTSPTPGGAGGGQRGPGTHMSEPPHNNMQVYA
Chain of Pro-neuregulin-1, membrane-bound isoform (Homo sapiens) (Q02297 whole entry, looked up, the tested form may be a part, canonical isoform): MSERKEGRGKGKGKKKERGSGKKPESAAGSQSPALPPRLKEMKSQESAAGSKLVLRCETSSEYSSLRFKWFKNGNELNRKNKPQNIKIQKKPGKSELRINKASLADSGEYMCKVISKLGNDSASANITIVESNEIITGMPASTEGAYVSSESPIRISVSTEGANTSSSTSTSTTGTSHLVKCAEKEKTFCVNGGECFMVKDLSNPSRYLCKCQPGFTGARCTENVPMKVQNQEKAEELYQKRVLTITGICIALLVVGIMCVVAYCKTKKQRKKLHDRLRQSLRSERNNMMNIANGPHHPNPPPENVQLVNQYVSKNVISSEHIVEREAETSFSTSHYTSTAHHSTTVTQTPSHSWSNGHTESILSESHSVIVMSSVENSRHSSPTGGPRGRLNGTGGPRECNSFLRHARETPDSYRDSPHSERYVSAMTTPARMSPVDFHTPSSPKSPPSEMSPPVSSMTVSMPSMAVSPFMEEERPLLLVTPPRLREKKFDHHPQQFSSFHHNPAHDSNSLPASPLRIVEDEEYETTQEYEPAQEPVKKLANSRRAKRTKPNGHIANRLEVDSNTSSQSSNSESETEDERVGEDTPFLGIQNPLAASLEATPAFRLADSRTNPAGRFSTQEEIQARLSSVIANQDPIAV

Take `Nc1cc(Br)ccc1C(=O)O`: the composite z-score in assay [1] was -0.0861; in [2], 0.0499; in assay [3] it was -0.17; in assay [4] it was 0.307; in assay [5] it was 0.314; in assay [6], 0.505. Also, the composite z-score in [7] was 0.742; in assay [9], 0.195; in assay [10] it was -0.229; in assay [11], 0.409; in assay [15], 0.568; in assay [17] it was -0.0664. Besides, the values for the composite z-score in [18], in assay [19] and in assay [20] were 0.136, 0.332 and -0.0961, respectively. Besides, the z-score is 0.0039 (inactive) in assay [8]; -0.585 (inactive) in assay [12]; -1.64 (inactive) in assay [13]; -0.0096 (inactive) in assay [14]; -1.2 (inactive) in assay [16].

In the case of `[N-]=[N+]=NC[C@H](Cc1ccccc1)NC(=O)c1ccccc1`, the composite z-score in assay [1] was -0.259; in [2], 0.2; in [3] it was -0.107; in [4], -0.168; in assay [5], -0.0596; in assay [6] it was -0.0451. Moreover, the composite z-score in assay [7] is -0.123; in assay [9], 0.135; in assay [10], -0.0618; in assay [11] it was 0.376; in assay [15], 0.214; in assay [17], -0.0666. Besides, the composite z-score in assay [18] is 0.014; in assay [19], -0.371; in assay [20] it was -0.14. Further, the z-score in assay [8] was 1.43 (inactive); in [12], -1.02 (inactive); in assay [13], -2.38 (inactive); in assay [14], -1.27 (inactive); in assay [16], 1.56 (inactive).

For the compound `CN1C(=O)C2C(C1=O)C1C=C(CCCO)C2C(c2cccs2)N1Cc1cc2c(cc1Br)OCO2` (stereo not given), the composite z-score is -0.262 in assay [1]; 0.725 in [2]; 0.131 in [3]; 0.645 in assay [4]; 1.62 in assay [5]; 2.19 in [6]. Besides, the composite z-score is 1.28 in [7]; 1.6 in [9]; -0.109 in assay [10]; 1.54 in assay [11]; 3.41 in assay [15]; 0.0923 in assay [17]. The composite z-score in [18] is 0.639; in [19], 1.03; in assay [20], 0.095. In addition, the z-score in [8] was -3.26 (inactive); in assay [12], -0.653 (inactive); in assay [13], -1.25 (inactive); in assay [14], -0.631 (inactive); in assay [16], 1.12 (inactive).

As for `COc1ccc(C#Cc2ccc3c(c2)[C@]2(C(=O)N3)[C@H](c3ccc(OCCO)cc3)N3[C@H](c4ccccc4)[C@H](c4ccccc4)OC(=O)[C@H]3[C@@H]2C(=O)N2CCc3cc(OC)c(OC)cc3C2)cc1`, the composite z-score in assay [1] was -0.253; in assay [2] it was 0.447; in assay [3], -0.0746; in assay [4] it was 0.862; in [5] it was 1.2; in assay [6], 1.78. The composite z-score in assay [7] is 1.16; in assay [9] it was 0.0959; in [10], -0.623; in [11], 1.55; in [15] it was 2.81; in assay [17], -0.209. The composite z-score is 0.784 in assay [18], 1.12 in [19] and 0.481 in assay [20]. In addition, the z-score in assay [8] is 1.14 (inactive); in [12] it was 2.27 (inactive); in assay [13], 1.94 (inactive); in assay [14], 4.57 (inactive); in assay [16] it was 0.0933 (inactive).

Regarding `O=C(O)[C@H]1C[C@H]2C(=O)N[C@@H](Cc3ccccc3)C(=O)N2[C@H]1c1cccc(OCCO)c1`, the composite z-score in assay [1] is 0.07; in [2], 0.96; in assay [3] it was -0.0246; in [4], 0.495; in assay [5], -0.116; in assay [6] it was 0.154. For the same compound, the composite z-score in assay [7] amounted to 1.44; in [9], 0.309; in [10] it was 0.188; in assay [11], 1.46; in assay [15] it was 2.14; in [17], 0.127. Further, the composite z-score in assay [18] came to 1.74; in assay [19], 0.814; in assay [20] it was 0.206. The z-score is 5.68 (inactive) in assay [8]; 0.893 (inactive) in [12]; -1.11 (inactive) in assay [13]; -0.629 (inactive) in [14]; 0.446 (inactive) in assay [16].
